# Experimental data as given in paper PMC10812921, “Transcriptional Coactivator BOB1 (OBF1, OCA-B) Modulates the Specificity of DNA Recognition by the POU-Domain Factors OCT1 and OCT2 in a Monomeric Configuration”.
# Molecular target: T1, POU2 (OCT2 POU domain) (human, UniProt P09086 175-386)
# T1 sequence: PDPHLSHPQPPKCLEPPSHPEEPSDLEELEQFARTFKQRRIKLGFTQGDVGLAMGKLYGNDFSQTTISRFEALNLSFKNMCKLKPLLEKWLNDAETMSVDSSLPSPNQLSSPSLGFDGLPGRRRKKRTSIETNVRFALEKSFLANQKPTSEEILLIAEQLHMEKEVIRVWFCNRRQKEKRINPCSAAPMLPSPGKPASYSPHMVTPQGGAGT
# Test: EMSA-SELEX-seq; no BOB1; 20 mM Tris-HCl pH 7.6, 140 mM NaCl, 10% glycerol, 0.5 mM EDTA, 0.05% Triton X-100, 0.1 mg/mL BSA, 0.1 mg/mL poly(dI-dC), 5 mM DTT, room temperature, 20 min; high values mean tight binding
# Settings: protein: recombinant; dsDNA, one strand shown
# Outline: (§1)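 After expression in E. coli BL21, tagged POU-domain proteins were purified under denaturing conditions and then renatured. Each binding reaction held 30 ng protein and 300 ng of a PCR-amplified double-stranded random 35-nt library in 20 μL Tris–HCl pH 7.6 binding buffer, with or without 28 ng coactivator protein, for 20 min at RT. Bands holding complexes were cut from native 6% PAGE, eluted and PCR-amplified across four rounds, and the output was Illumina-sequenced. The value given for binding preference is the share, in percent, of sequenced 8-mers fitting a motif pattern.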
row,Sequence,binding signal
1,AGCGCAAT,0.0368 % of ANNNNAAN 8-mers
2,ATGACAAA,0.0639 % of ANNNNAAN 8-mers
3,ATTTAAAA,0.299 % of ANNNNAAN 8-mers
4,ATGCGAAG,0.0604 % of ANNNNAAN 8-mers
5,ACGATAAG,0.0311 % of ANNNNAAN 8-mers
6,ACCAGAAT,0.0437 % of ANNNNAAN 8-mers
7,ATCTCAAT,0.0846 % of ANNNNAAN 8-mers
8,ATTTCAAG,0.0495 % of ANNNNAAN 8-mers
9,ATGCGAAA,0.0926 % of ANNNNAAN 8-mers
10,ATCCGAAG,0.0299 % of ANNNNAAN 8-mers
11,ATTAAAAC,0.122 % of ANNNNAAN 8-mers
12,ACCGTAAA,0.0253 % of ANNNNAAN 8-mers
13,ACTTAAAA,0.0524 % of ANNNNAAN 8-mers
14,AGTATAAC,0.0328 % of ANNNNAAN 8-mers
15,AACAGAAG,0.0339 % of ANNNNAAN 8-mers
16,ACACCAAT,0.0173 % of ANNNNAAN 8-mers
17,ATCTTAAT,0.176 % of ANNNNAAN 8-mers
18,ATACAAAT,0.269 % of ANNNNAAN 8-mers
19,ATGTCAAC,0.023 % of ANNNNAAN 8-mers
20,AACCTAAA,0.0391 % of ANNNNAAN 8-mers

row,Sequence,binding signal
1,AAACAAAT,0.266 % of ANNNNAAN 8-mers
2,AGTCGAAT,0.0604 % of ANNNNAAN 8-mers
3,ATCATAAA,0.0944 % of ANNNNAAN 8-mers
4,AGGCTAAT,0.197 % of ANNNNAAN 8-mers
5,AGCCGAAA,0.0247 % of ANNNNAAN 8-mers
6,ACATCAAA,0.0391 % of ANNNNAAN 8-mers
7,AACGCAAA,0.0978 % of ANNNNAAN 8-mers
8,AGTGGAAC,0.0207 % of ANNNNAAN 8-mers
9,ACTCGAAC,0.0184 % of ANNNNAAN 8-mers
10,ACGGGAAT,0.0725 % of ANNNNAAN 8-mers
11,ACGACAAG,0.023 % of ANNNNAAN 8-mers
12,AGTTAAAT,0.213 % of ANNNNAAN 8-mers
13,AGCTTAAC,0.0219 % of ANNNNAAN 8-mers
14,ACGTGAAC,0.0247 % of ANNNNAAN 8-mers
15,ACTAGAAT,0.061 % of ANNNNAAN 8-mers
16,AAAATAAT,0.212 % of ANNNNAAN 8-mers
17,AGTAGAAG,0.0391 % of ANNNNAAN 8-mers
18,AACGTAAG,0.0351 % of ANNNNAAN 8-mers
19,ATACGAAT,0.101 % of ANNNNAAN 8-mers

# Molecular target: POU1 (OCT1 POU domain);BOB1 (OBF1, OCA-B) (human;human, UniProt P14859;Q16633 260-458;1-256, |)
# Test: EMSA-SELEX-seq; with BOB1 (ternary complex band); 20 mM Tris-HCl pH 7.6, 140 mM NaCl, 10% glycerol, 0.5 mM EDTA, 0.05% Triton X-100, 0.1 mg/mL BSA, 0.1 mg/mL poly(dI-dC), 5 mM DTT, room temperature, 20 min; high values mean tight binding
# Settings: protein: recombinant;recombinant; copies: 1;1; dsDNA, one strand shown
# Outline: as §1
row,Sequence,binding signal
1,AGCGCAAT,0.0258 % of ANNNNAAN 8-mers
2,ATGACAAA,0.0539 % of ANNNNAAN 8-mers
3,ATTTAAAA,0.178 % of ANNNNAAN 8-mers
4,ATGCGAAG,0.0523 % of ANNNNAAN 8-mers
5,ACGATAAG,0.0215 % of ANNNNAAN 8-mers
6,ACCAGAAT,0.0293 % of ANNNNAAN 8-mers
7,ATCTCAAT,0.0558 % of ANNNNAAN 8-mers
8,ATTTCAAG,0.055 % of ANNNNAAN 8-mers
9,ATGCGAAA,0.0648 % of ANNNNAAN 8-mers
10,ATCCGAAG,0.0304 % of ANNNNAAN 8-mers
11,ATTAAAAC,0.0757 % of ANNNNAAN 8-mers
12,ACCGTAAA,0.0226 % of ANNNNAAN 8-mers
13,ACTTAAAA,0.0464 % of ANNNNAAN 8-mers
14,AGTATAAC,0.0226 % of ANNNNAAN 8-mers
15,AACAGAAG,0.0273 % of ANNNNAAN 8-mers
16,ACACCAAT,0.0168 % of ANNNNAAN 8-mers
17,ATCTTAAT,0.103 % of ANNNNAAN 8-mers
18,ATACAAAT,0.526 % of ANNNNAAN 8-mers
19,ATGTCAAC,0.0273 % of ANNNNAAN 8-mers
